Hits are enriched below; roughly 10% of the tested compounds scored in any of these assays.
BAZ2B block: inhibitors of human BAZ2B bromodomain | 4.4% of 360,000 active | AlphaScreen BAZ2B-H3K14Ac peptide displacement | Q9UIF8 | Potency, µM (titrated, usually from 114 µM), inactives show at the top dose activity change, negative = inhibition, most hits filed as inhibitors; further: potency means the concentration at half of the fitted maximal effect; on the % scale 0 is the no-effect control and ±100 the full control effect; nearly all actives have a fitted effect of over 60% in size
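Inhibition is scored as reduced AlphaScreen emission. The BAZ2B/b-H3(5-23)K14Ac complex (50 nM each) in PBS pH 7.4, 0.01% Tween-20 meets compound (up to 110 uM) for 30 min at RT before bead addition.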
JMJD2A Tudor inh: inhibitors of human JMJD2A Tudor domain | Potency, µM (series often up to 114 µM), inactives show at the top dose activity change, negative = inhibition, hits mostly inhibitors | 4.4% of 390,000 active | AlphaScreen JMJD2A-Tudor / H3K4me3 peptide binding | O75164; further: potency means the concentration at half of the fitted maximal effect; on the % scale 0 is the no-effect control and ±100 the full control effect; nearly all actives have a fitted effect of over 50% in size
Target sequence (O75164 whole entry, looked up, the tested form may be a part): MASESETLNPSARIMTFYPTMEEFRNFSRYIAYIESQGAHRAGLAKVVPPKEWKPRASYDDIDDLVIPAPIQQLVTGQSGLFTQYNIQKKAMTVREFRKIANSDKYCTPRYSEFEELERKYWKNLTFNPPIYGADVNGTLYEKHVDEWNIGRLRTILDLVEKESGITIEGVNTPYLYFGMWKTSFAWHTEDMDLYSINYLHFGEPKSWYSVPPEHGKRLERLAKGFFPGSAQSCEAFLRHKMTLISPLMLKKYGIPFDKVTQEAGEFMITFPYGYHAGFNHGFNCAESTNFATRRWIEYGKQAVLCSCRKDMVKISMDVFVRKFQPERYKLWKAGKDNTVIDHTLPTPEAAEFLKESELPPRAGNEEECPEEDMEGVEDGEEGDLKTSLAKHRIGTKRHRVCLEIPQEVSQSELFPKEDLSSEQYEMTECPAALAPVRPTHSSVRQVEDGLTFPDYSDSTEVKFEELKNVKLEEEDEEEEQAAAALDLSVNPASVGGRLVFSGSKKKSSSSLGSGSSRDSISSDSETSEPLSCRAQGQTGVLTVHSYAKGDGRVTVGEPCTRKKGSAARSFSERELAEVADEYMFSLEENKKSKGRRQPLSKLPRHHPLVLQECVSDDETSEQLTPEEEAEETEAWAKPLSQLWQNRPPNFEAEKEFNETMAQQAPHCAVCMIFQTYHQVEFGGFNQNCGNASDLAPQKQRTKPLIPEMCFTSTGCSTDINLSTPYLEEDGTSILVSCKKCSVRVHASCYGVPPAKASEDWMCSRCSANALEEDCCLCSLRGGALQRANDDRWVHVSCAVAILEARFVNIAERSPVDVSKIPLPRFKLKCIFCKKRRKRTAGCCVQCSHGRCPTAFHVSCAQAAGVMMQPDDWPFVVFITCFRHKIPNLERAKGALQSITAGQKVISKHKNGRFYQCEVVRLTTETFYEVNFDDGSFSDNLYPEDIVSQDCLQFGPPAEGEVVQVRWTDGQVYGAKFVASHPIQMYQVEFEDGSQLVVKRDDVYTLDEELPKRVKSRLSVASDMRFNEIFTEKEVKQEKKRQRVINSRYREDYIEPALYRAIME
HP1b binding inh: blocks HP1-beta chromodomain binding to methylated histone tails; Potency, µM (doses to about 114 µM), for the others: at the top dose activity change, negative = inhibition, usual class: inhibitors; P83916; AID 540317; AlphaScreen HP1-beta / biotin-H3K9me3 peptide binding; 0.56% of 390,000 active; further: potency means the concentration at half of the fitted maximal effect; nearly all actives have a fitted effect of over 70% in size
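AlphaScreen: HP1-beta (50 nM) preformed 30 min with biotin-H3(1-18)K9me3 peptide (50 nM) in PBS pH 7.4, 0.01% Tween-20. Compound added for 30 min at RT, then streptavidin donor/nickel chelate acceptor beads (10 ug/mL) for 30 min.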
Six1-Eya2 inh: blocks human Six1 binding to Eya2. activity change, % (test concentration not listed). AlphaScreen GST-Six1/His-Eya2 binding, biochemical; active compounds read low. AID 651725. 0.56% of 360,000 active; in the data active means activity change below about -65%; inconclusive means mostly about -30% to -63%; further: on the % scale 0 is the no-effect control and ±100 the full control effect
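AlphaScreen luminescence read after one hour at 37 °C in darkness. Pin-transferred compounds met GST-Six1 and His-Eya2 protein (5X stock 250 nM/500 nM) plus glutathione donor and Ni-chelate acceptor beads (5X, 50 ug/mL).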
CtBP-E1A blk: CtBP/E1A binding inhibition | AlphaScreen GST-E1A/His-CtBP binding, 1536-well; active compounds read low | activity change, % (concentration not given with the values) | 0.49% of 340,000 active | AID 651724; in the data active means activity change below about -65%; inconclusive means mostly about -30% to -63%; further: on the % scale 0 is the no-effect control and ±100 the full control effect
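Steps: dispense buffer (Tris pH 8.0, NaCl 300 mM, TCEP 1 mM, BSA, Tween 20); add 5X protein mix (GST-E1A, His-CtBP, 125 nM each); pin 23 nL compound; 2 h at 37 °C, dark; add 5X beads (50 ug/mL); 1 h; read.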
G9a inh: blocks human histone lysine methyltransferase G9a; 8.8% of 350,000 active; Potency, µM (top dose mostly 102 µM), for the others: at the top dose activity, negative = inhibition, usual class: inhibitors; G9a H3K9 monomethylation, AlphaScreen, 2 h; further: potency means the concentration at half of the fitted maximal effect; on the % scale 0 is the no-effect control and ±100 the full control effect; nearly all actives have a fitted effect of over 75% in size
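Compounds were preincubated with 20 nM G9a for 15 min, after which biotinylated H3K9 peptide (500 nM) and SAM (20 uM) started a 2 h room-temperature reaction. Monomethylated product was quantified by antibody-based AlphaScreen chemiluminescence.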
12-hLO 8HQ R1: confirmation of human 12-lipoxygenase inhibitors, 8HQ series round 1. shares compounds with BAZ2B block. 60% of 35 active. Potency, µM, hits mostly inhibitors. purified 12-hLO, cuvette UV 234 nm product formation;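 active means compounds that slowed 12-hLO product formation enough to yield a measured IC50 potency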
KDM4E inh: inhibitors of human JMJD2E demethylase, 8HQ series round 1; Potency, µM (doses to about 57 µM), inactives show top-dose activity, negative = inhibition, actives largely listed as inhibitors; JMJD2E demethylase, FDH-coupled NADH fluorescence (FDH is formaldehyde dehydrogenase); AID 493212; 89% of 130 active; shares compounds with BAZ2B block
ME-1 growth: ME-1 cell growth inhibition; AID 504370; Potency, µM (titrated, usually from 56.1 µM), inactives show at the highest dose activity change, negative = inhibition, most hits filed as inhibitors; ME-1 cell proliferation, ATP luminescence, 48 h; 20% of 140 active; shares compounds with BAZ2B block
The depositor's hits bear a star; i = inactive; ? = inconclusive; nt = no result shown; [ ] = dose if it differs, or a comment. Unless noted, the call rests on the fitted dose curve; in most records, active means well fitted curve in the direction sought with a large enough effect; inconclusive means small, poorly fitted or top-dose-only effect, or another doubt; inactive means no such curve, though single readings can be large; an effect the other way counts as inactive or inconclusive.

SMILES	BAZ2B block	JMJD2A Tudor inh	HP1b binding inh	Six1-Eya2 inh	CtBP-E1A blk	G9a inh	ME-1 growth	others
CC(C)(O)c1ccccc1CC[C@@H](SCC1(CC(=O)O)CC1)c1cccc(/C=C/c2ccc3ccc(Cl)cc3n2)c1	nt	79.4µM*	-5.2%	-9.6	-4.3	nt	nt
Cc1ccc2c(c1)sc1nncn12	nt	nt	nt	0.2	-4.6	nt	nt
CCN1CCN(C(=O)CCN(CC(C)C)c2nc(-c3cccs3)nc3ccccc23)CC1	nt	-19.7%	nt	nt	nt	nt	nt
CCCn1nc(NC(=O)c2ccco2)c2cc3cc(C)ccc3nc21	20.1%	9.7%	64.1%	28.8	26.7	22.4µM*	nt
O=[N+]([O-])c1cc2c(cc1/C=N/n1c(-c3ccccn3)n[nH]c1=S)OCO2	7.08µM*	3.98µM*	?	-82.7*	7.6	0.794µM*	?
CCC(=O)NC(c1cccs1)c1cc([N+](=O)[O-])c2cccnc2c1OC (stereo not drawn)	?	nt	nt	nt	nt	?	nt	12-hLO 8HQ R1=i;KDM4E inh=4.57µM*
Cc1cc(C(=O)O)cc(S(=O)(=O)Nc2c(C)nn(C)c2C)c1C	nt	-12.3%	41.8%	1.7	9.5	nt	nt
COC(=O)CSc1ccccc1C(=O)OC	8.0%	-1.9%	30.5%	6.7	5.5	?	nt
CC(=O)NC(c1cccs1)c1cc(F)c2cccnc2c1O (stereo not drawn)	25.1µM*	79.4µM*	13.7%	nt	nt	2.0%[12.7 µM]	nt	12-hLO 8HQ R1=2µM*;KDM4E inh=28.9µM*
Cc1cccc(C(=O)NNC(=O)c2ccccc2)c1	5.1%	-1.1%	26.8%	7.1	10.6	22.6%	nt
CCOC(=O)C1CCCN(CCC(=O)Nc2ccccc2C)C1 (stereo not drawn)	-11.3%	-4.5%	32.2%	5.8	4.9	32.6%[0.501 µM]	nt
COc1cccc2c1C(=O)c1c(O)c3c(c(O)c1C2=O)C[C@@](O)(C(C)=O)C[C@@H]3O[C@H]1C[C@H](N)[C@H](O)[C@H](C)O1	35.5µM*	?	-16.3%	6.0	-7.4	35.5µM*	0.251µM*
CCc1cccc(NC(=O)CCCCCC2NC(=O)NC2C)c1 (stereo not drawn)	0.794µM*	0.316µM*	0.794µM*	3.2	1.8	1.26µM*	-16.4%
O=C(CCCn1c(=O)c2cccn2c2ccccc21)Nc1cccc(Cl)c1	?	-35.5%	-8.9%	nt	nt	-45.4%[59 µM]	nt
O=C(O)c1cc(O)c2c(c1)[C@H]([C@H]1c3cc(C(=O)O)cc(O)c3C(=O)c3c(O[C@@H]4OC(CO)C(O)C(O)C4O)cccc31)c1cccc(O[C@@H]3OC(CO)C(O)C(O)C3O)c1C2=O (stereo partly drawn)	nt	nt	nt	nt	nt	-148.0%[2.33 µM]	-18.6%
COc1ccc(CN2CCN(Cc3c[nH]c4ccccc34)CC2)c(OC)c1	nt	nt	nt	-0.8	-10.6	nt	nt
COc1ccccc1/C=C1/C(=O)N(c2ccccc2)N=C1C	?	?	-19.2%[57 µM]	0.8	2.1	?	nt
Cc1cccc(NC(=S)N(CCN(C)C)C(C)c2ccccn2)c1 (stereo not drawn)	56.2µM*	-10.4%	25.1%	?	?	21.8%[12.7 µM]	-7.8%[25.6 µM]
Cc1ccc(Cl)cc1NC(=S)N(CCN(C)C)C(C)c1ccccn1 (stereo not drawn)	nt	-2.5%	20.7%	?	?	-26.1%	-6.5%[25.6 µM]
Cc1cc(NS(=O)(=O)c2ccccc2)ccc1NS(=O)(=O)c1ccccc1	nt	0.7%	18.0%[57 µM]	0.7	2.3	nt	nt
CC(C)(c1cc(Br)c(O)c(Br)c1)c1cc(Br)c(O)c(Br)c1	56.2µM*	89.1µM*	0.1%	-0.6	-2.1	5.7%[0.501 µM]	4.1%
Cc1nnc(SCC(=O)NC2CCCc3ccccc32)n1-c1ccccc1 (stereo not drawn)	6.0%	-7.0%	24.8%	-6.1	-14.3	0.5%[59 µM]	nt
CCN(CC)CCNC(=O)Nc1ccc2c(c1)N(Cc1ccccc1)C(=O)c1ccccc1S2	-28.7%	-34.6%	-19.7%	nt	nt	-11.8%[59 µM]	nt
CO/N=C1\CN(c2nc3c(cc2F)c(=O)c(C(=O)O)cn3C2CC2)CC1CN (stereo not drawn)	nt	nt	nt	nt	nt	-7.0%[2.33 µM]	?
C=CC[C@@H]1/C=C(\C)C[C@H](C)C[C@H](OC)[C@H]2O[C@@](O)(C(=O)C(=O)N3CCCC[C@H]3C(=O)O[C@H](/C(C)=C/[C@@H]3CC[C@@H](O)[C@H](OC)C3)[C@H](C)[C@@H](O)CC1=O)[C@H](C)C[C@@H]2OC	nt	nt	nt	nt	nt	-33.5%[12.7 µM]	nt
SMILES	BAZ2B block	JMJD2A Tudor inh	HP1b binding inh	Six1-Eya2 inh	CtBP-E1A blk	G9a inh	ME-1 growth	others
COc1ccc(S(=O)(=O)N2CCOCC2)cc1N=Nc1sc(N)nc1-c1ccccc1	?	-26.9%	?	?	?	14.1µM*	-3.4%[25.6 µM]
CC(=O)Nc1ccc(-n2c(C)ccc2-c2ccccc2)cc1	?	-28.0%	-1.0%	-4.4	-22.2	?	nt
CC(=O)NC(c1ccco1)c1cc(Cl)c2ccc(Cl)nc2c1O (stereo not drawn)	-5.3%	-25.5%	22.6%	nt	nt	?	nt	12-hLO 8HQ R1=i;KDM4E inh=120.9%
CC(=O)NC(c1ccco1)c1cc(F)c2cccnc2c1O (stereo not drawn)	20µM*	56.2µM*	23.4%	nt	nt	-20.0%[12.7 µM]	nt	12-hLO 8HQ R1=5µM*;KDM4E inh=28.9µM*
COCCCN1CCN(C2Cc3ccccc3Sc3ccc(Cl)cc32)CC1 (stereo not drawn)	?	22.4µM*	-12.7%	-20.0	-19.4	?	-22.5%[25.6 µM]
O=C1CSC(=S)N1/N=C/c1ccc(O)c(O)c1O	2.82µM*	3.16µM*	1.78µM*	-91.0*	-93.7*	1.26µM*	?
